Screens: PubChem BioAssay, several laboratories
L major viab – inhibitors of Leishmania major promastigote growth; Leishmania major promastigotes, resazurin fluorescence viability; inhibition, % at 10 µM; 200,000 compounds, 9% hits; AID 1063; in the data active = inhibition above about 50%;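 also: promastigotes grown with compound for 44 hours at 28 °C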
Arbovirus inh – blocks arbovirus infection; arbovirus infection cell-based antiviral screen; inhibition, % at 10 µM; 200,000 compounds, 0.37% hits; AID 1251; in the data active = inhibition above about 30%
CHOP inhibitor – blocks CHOP induction under ER stress. inhibition, % at 10 µM. AID 2732. CHO-K1 CHOP-promoter luciferase, tunicamycin-induced, 15-18 h. 220,000 compounds, 3.8% hits;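 active = compounds that reduced the stress-induced luciferase reporter signal by more than about 70% of percent inhibition, limit read from the data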;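 also: 0% = tunicamycin plus vehicle and 100% = wells without tunicamycin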
WT yeast gro inh – growth inhibition of WT yeast, mitochondrial fusion screen; 190,000 compounds, 2.1% hits; inhibition, % at 10 µM; mitochondrial fusion phenotypic screen, WT strain; in the data active = inhibition above about 58%; tested in S. cerevisiae
Starred values were filed as active, the others as inactive; . = not tested or not shown. This is a sample that favours compounds with a hit; in the whole collection about 12% have one here.

SMILES	L major viab	Arbovirus inh	CHOP inhibitor	WT yeast gro inh
COc1ccc(-c2nnc(SCC(=O)c3[nH]c(C)c(C(C)=O)c3C)o2)cc1	-8	-33	34	-8
COC(=O)c1cccc(NS(=O)(=O)c2cccs2)c1C	11	8	2	17
Cc1c(NC(=O)c2ncn[nH]2)cccc1-c1nc2ccccc2s1	100*	-3	5	0
O=C(CCl)Nc1ccccc1C(=O)c1ccccc1	42	11	-1	-13
COC(=O)c1sccc1NC(=O)CSc1ccccc1NS(=O)(=O)c1ccc(Br)cc1	0	32*	20	6
O=C(NCCOc1ccccc1F)c1ccccc1SCc1ccc(F)cc1	54*	-10	46	39
CCC(=O)N1c2ccc(S(=O)(=O)CCC(=O)N3CCn4c3nc3ccccc34)cc2CC1C (stereo not drawn)	79*	-5	31	-5
Cc1ccc(NC(=O)CSc2ccccc2NC(=O)c2ccccc2Cl)cc1Cl	19	-2	-19	20
COc1ccc(Cn2c(C(F)(F)F)ccc(C(N)=O)c2=O)cc1	-4	2	27	2
O=C(O)CCN1CC2([N+](=O)[O-])C=CC(=O)C([N+](=O)[O-])(C1)C2CC(=O)c1ccccc1 (stereo not drawn)	-1	-9	17	10
COc1ccc(C(=O)/C=C/c2ccccc2C(F)(F)F)cc1	54*	-29	-46	23
COc1ccc(OC(C)C(=O)N2CCCc3ccccc32)cc1 (stereo not drawn)	14	3	4	8
COc1cc2ccccc2cc1C(=O)NC(=S)Nc1cc(C(=O)O)ccc1C	-8	42*	33	17
O=c1c2ccccc2nc2ccc(NCc3cccs3)nn12	12	2	-7	-2
N#C/C(=C\c1cn[nH]c1-c1ccc(Cl)cc1)C(=O)NCc1ccccc1	15	37*	28	4
COc1cc(/C=N/NC(=O)c2ccc(F)cc2)ccc1OC(=O)c1ccco1	-7	2	39	-8
CCN(CC)CCN(C(=O)c1ccc(CN2CCCCC2)o1)C(C(=O)NC1CCCCC1)c1ccc(F)cc1 (stereo not drawn)	27	17	-11	1
COCCSc1ccccc1C(=O)Nc1ccc(Cl)cc1	10	5	19	-5
CCOC(=O)C(C)N1C(=O)S/C(=C/c2ccc3c(c2)n(C)c(=O)n3C)C1=O (stereo not drawn)	67*	-12	28	0
O=[N+]([O-])c1ccc(Nc2nc(NC3CCCCC3)nc(N3CCCC3)n2)cc1	98*	-9	41	77*
CCc1cccc(OCCN2CCCC2)c1	32	-3	-19	-5
CC(OC(=O)c1snc(C(=O)NC2CCCCC2)c1N)C(=O)NC1CCCCC1 (stereo not drawn)	-4	-1	29	-6
OCCC1CN(Cc2c(O)ccc3ccccc23)CCN1CCc1ccccc1 (stereo not drawn)	5	-6	3	25
Cc1ccc2nc(N(CCN(C)C)C(=O)c3cc(Cl)sc3Cl)sc2c1	-3	10	39	22
O=c1[nH]nc(Cc2ccc(Cl)cc2)c2ccccc12	-2	6	54	12
SMILES	L major viab	Arbovirus inh	CHOP inhibitor	WT yeast gro inh
CCOc1cccc(CNc2ccc(O)cc2)c1OCc1ccccc1Cl	99*	3	27	11
CC1CCN(c2ncnc3c2cnn3Cc2ccc(Cl)cc2)CC1	-2	0	73*	63*
Nc1nc(COc2ccc3ccccc3c2)cs1	-5	1	-2	75*
COc1cc(/C=C2/C(=O)NN(c3ccc(Cl)cc3)C2=O)ccc1OC(=O)c1ccco1	52*	-34	-1	5
CC(=O)Oc1cc2c(C(=O)NCCCN3CCOCC3)c(C)oc2c2ccccc12	52*	-35	-17	-15
COc1ccc(CN2CCCC(C(=O)c3cccc(C(F)(F)F)c3)C2)cc1O (stereo not drawn)	84*	9	17	22
Cc1ccc(/C=N/Nc2nc3ccccc3[nH]2)s1	57*	19	-10	15
CC(C)CC(C(=O)NC1CCCCC1)N(Cc1cccs1)C(=O)c1snc(C(N)=O)c1N (stereo not drawn)	16	-10	24	17
Cc1ccccc1Nc1nc(N)nc(CSc2nnnn2-c2ccccc2)n1	20	-3	54	7
CSc1cccc(NC(=S)N2CCC(N(C)C(C)C)CC2)c1	62*	1	-18	-16
COc1ccc(CCNS(=O)(=O)c2cccc3nsnc23)cc1OC	1	4	15	-25
C[C@@]12CCC=C[C@H]1[C@H](c1ccc(C(F)(F)F)cc1)N(Cc1ccccc1)C2=O	.	.	43	.
COC(=O)c1cc(S(=O)(=O)N(C)C2CCCCC2)oc1C	.	.	-4	.
Cn1c(N)c(Sc2ccc(F)cc2)c(=O)n(C)c1=O	-11	9	7	-10
CCc1ccccc1NC(=O)NC1CCCCC1	5	1	20	-2
O=C(COc1ccc(S(=O)(=O)NC2CCCCC2)cc1)NC1CCCC1	0	0	-15	10
O=C(NNC(=O)C1[C@H]2CCCC[C@@H]12)NC1CCCCC1 (stereo partly drawn)	-4	-8	23	4
O=[N+]([O-])c1ccc(NC(=S)N2CCN(c3ccc(F)cc3)CC2)cc1	-3	16	84*	4
CCOC(=O)c1c(-c2ccc(C)o2)csc1NC(=O)COC(=O)c1cccs1	-1	-1	9	-7
COC(=O)c1ccc(C(=O)OC)c(NC(=S)N2CCN(C(=O)C3CCCO3)CC2)c1 (stereo not drawn)	.	.	-13	.
CC1Cc2ccccc2N1CC(=O)NC(=O)NCc1ccccc1 (stereo not drawn)	63*	2	23	-5
CCc1nn2c(=O)cc(CSc3nc4sc5c(c4c(=O)n3C)CCCC5)nc2s1	-10	.	.	.
Cc1nc(CCNC(=O)c2cc(COc3ccc(F)cc3Cl)on2)sc1C	.	.	28	.
Cc1ccc2c(c1)c1c(n2CC(O)Cn2nc(C)c(Br)c2C)CCCC1 (stereo not drawn)	11	-37	52	76*
CCCc1ccc(C(=O)NC(=O)c2ccccc2O)cc1	.	.	63	.
SMILES	L major viab	Arbovirus inh	CHOP inhibitor	WT yeast gro inh
CN(C)/C=C(\C=N\OCc1ccc(Cl)cc1Cl)C(=O)Nc1ccc(Cl)c(Cl)c1	-2	-38	9	84*
CC(=O)Nc1ccc(S(=O)(=O)N2c3ccccc3C(C)=CC2(C)C)cc1	100*	-22	1	-10
CCC(C)NS(=O)(=O)c1ccc(NC(=O)CCC2CCCCC2)cc1 (stereo not drawn)	-4	9	-4	1
CCN(c1ccccc1)S(=O)(=O)c1ccc(C(=O)Nc2nnc(C3CC3)o2)cc1	94*	-25	52	2
N#CC(C#N)=C1C=CC=CN1/C(=C\c1ccco1)C(=O)c1ccc(-c2ccccc2)cc1	100*	-32	107*	-2
COc1cc(C(=O)NC(=S)N(CCc2ccccc2)CCc2ccccc2)cc(OC)c1OC	99*	-13	-30	48
CCCCNC1=CC(=O)C(=O)c2ccccc21	100*	-30	25	2
O=C(c1cccc(S(=O)(=O)Nc2ccccc2F)c1)N1CCN(c2ccccc2F)CC1	0	2	-2	-10
COc1ccc(-c2cn[nH]c2-c2ccc(OCc3ccccc3)cc2O)cc1	.	.	42	.
